Screening data from PubChem BioAssay.
WRN helicase inh = inhibitors of human WRN helicase. Q14191. WRN helicase unwinding, fluorescent forked duplex, kinetic. Potency, µM (highest dose often 114 µM), inactives show top-dose activity change, negative = inhibition, hits mostly inhibitors. 0.46% of 360,000 active; also: % is scaled to controls: 0 for no effect and ±100 for the full control effect; nearly all actives have a fitted effect of over 55% in size
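Fluorescence dequenching readout, ex 525 nm/em 598 nm, kinetic mode: forked duplex DNA (100 nM final) with adjacent fluorophore and quencher unwound by WRN (20 nM final) with 2 mM ATP. Compound preincubation 15 min, room temperature.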
L3MBTL1 block = blocks human L3MBTL1 | Potency, µM (series often up to 57.1 µM), inactives show at the highest dose activity, negative = inhibition, actives largely listed as inhibitors | Q9Y468 | 0.66% of 230,000 active | AlphaScreen L3MBTL1–H3K9me1 peptide binding; also: % is scaled to controls: 0 for no effect and ±100 for the full control effect; nearly all actives have a fitted effect of over 60% in size
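AlphaScreen proximity signal between nickel-chelate acceptor and streptavidin donor beads (final 10 ug/mL) reports binding of 50 nM L3MBTL1 to 75 nM biotin-H3 K9me1 peptide; complex incubated with compounds 30 min at room temperature; cefsulodin titration as control.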
Pol beta inh = blocks human DNA polymerase beta activity; P06746; Pol beta primer extension/strand displacement, fluorescence kinetic; Potency, µM (series often up to 114 µM), for the others: at the top dose activity change, negative = inhibition, usual class: inhibitors; 1.3% of 340,000 active; AID 485314; also: % is scaled to controls: 0 for no effect and ±100 for the full control effect
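Pol beta (10 nM) was preincubated with compound for 15 min at room temperature. The reaction was then started with 50 nM substrate and read immediately and after a further 10 min at room temperature.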
POLI inh = DNA polymerase iota (human) inhibition. Q9UNA4. Pol iota fluorescent replication assay, 10 min. Potency, µM (top dose mostly 115 µM), for the others: at the top dose activity, negative = inhibition, most hits filed as inhibitors. 1% of 390,000 active. AID 588590
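Fluorescent replication assay read twice, at 0 min and 10 min after adding 50 nM (final) substrate. Enzyme (10 nM) and compounds were first incubated 15 min at room temperature; enzyme-free buffer wells were negative controls.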
Pol eta inh = inhibitors of human DNA polymerase eta. Q9Y253. recombinant Pol eta, fluorescent DNA replication assay. Potency, µM (series often up to 114 µM), for inactives: top-dose activity change, negative = inhibition, most hits filed as inhibitors. 1.2% of 390,000 active; also: % is scaled to controls: 0 for no effect and ±100 for the full control effect
Target sequence (Q9Y253 whole entry, looked up): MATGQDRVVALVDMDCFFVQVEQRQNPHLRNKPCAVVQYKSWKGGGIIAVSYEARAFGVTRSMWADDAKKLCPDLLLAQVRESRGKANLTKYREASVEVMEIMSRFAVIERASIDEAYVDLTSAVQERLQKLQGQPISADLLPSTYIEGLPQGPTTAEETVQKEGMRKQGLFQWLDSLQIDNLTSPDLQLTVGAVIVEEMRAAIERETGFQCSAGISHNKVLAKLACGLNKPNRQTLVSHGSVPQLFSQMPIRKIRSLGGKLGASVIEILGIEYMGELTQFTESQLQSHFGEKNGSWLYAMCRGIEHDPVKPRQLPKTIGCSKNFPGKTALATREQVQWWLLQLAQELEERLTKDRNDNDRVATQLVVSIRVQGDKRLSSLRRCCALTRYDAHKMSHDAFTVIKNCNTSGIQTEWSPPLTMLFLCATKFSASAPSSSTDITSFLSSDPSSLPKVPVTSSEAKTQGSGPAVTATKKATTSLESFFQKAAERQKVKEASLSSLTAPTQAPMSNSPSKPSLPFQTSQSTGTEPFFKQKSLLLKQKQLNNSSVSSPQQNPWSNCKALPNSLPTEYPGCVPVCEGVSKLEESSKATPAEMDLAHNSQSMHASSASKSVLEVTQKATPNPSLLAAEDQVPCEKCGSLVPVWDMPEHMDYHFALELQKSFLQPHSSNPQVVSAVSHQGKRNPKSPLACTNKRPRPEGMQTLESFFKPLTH
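Pol eta (10 nM) was preincubated with compounds for 15 min at room temperature, after which fluorescent replication substrate (50 nM final) was added to start the reaction. Fluorescence was read kinetically at 0 and 10 min.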
Pol kappa inh = inhibitors of human DNA polymerase kappa | Potency, µM (top dose mostly 107 µM), for the others: at the top dose activity, negative = inhibition, most hits filed as inhibitors | AID 588579 | 0.53% of 400,000 active | purified Pol kappa, fluorescent DNA synthesis assay, 10 min; also: % is scaled to controls: 0 for no effect and ±100 for the full control effect
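Kinetic fluorescence readout at 0 and 10 min followed reaction start with substrate at 50 nM final. Beforehand, enzyme (10 nM Pol kappa) stood 15 min with compound at room temperature; buffer-only wells were negative controls.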
Active calls of the source: *; ? = inconclusive; nt = no result shown; [ ] = remark or other dose. This is a sample that favours compounds with a hit; in the whole collection about 2.5% have one here. Calls follow the shape of the dose curve; as a rule, active = well fitted curve in the direction sought with a large enough effect; inconclusive = small, poorly fitted or top-dose-only effect, or another doubt; inactive = no such curve, though single readings can be large; an effect the other way counts as inactive or inconclusive. Potency is read from the fitted curve at half-maximal effect.

SMILES	WRN helicase inh	L3MBTL1 block	Pol beta inh	POLI inh	Pol eta inh	Pol kappa inh
O=C(CCl)N1CCN2C(=O)c3ccccc3C12c1ccc(Cl)cc1 (stereo not drawn)	-4%	2%	-21%	69%	79µM*	2%
COc1ccccc1CNC(=O)C(C)Sc1ccsc1[N+](=O)[O-] (stereo not drawn)	-32%	-4%	4%	?	40µM*	-31%
CCn1c(SCC(=O)N/N=C/C=C/c2ccco2)nc2ccccc21	?	35µM*	22µM*	20µM*	50µM*	-49%
N#CC(C#N)=C1C=CC=CN1/C(=C\c1ccco1)C(=O)c1ccc(Br)cc1	56µM*	-19%	-7%	-17%	-26%	-4%
CC(C)(C)C1CCc2c(sc3nnn(CCOc4ccccc4)c(=O)c23)C1 (stereo not drawn)	nt	nt	25µM*	-9%	nt	-10%
CCN(CC(=O)NCc1cccs1)C(=O)c1ccc(-c2ccccc2F)o1	5%	-2%	nt	23%	-20%	-9%
COc1ccc(CN2C(=O)C(CC(=O)NC3CCCC3)CC(C(=O)N3CCOCC3)=C2C)cc1 (stereo not drawn)	-4%	nt	nt	nt	nt	nt
O=C(NCc1ccco1)/C(=C\c1ccco1)NC(=O)c1cccs1	5%	-18%	22µM*	71%	-21%	-13%
O=Cc1ccc(-c2cccs2)s1	-8%	nt	nt	2%	-9%	-5%
O=C1OC(Cc2ccccn2)C(O)=C1C1=NCCCCN1 (stereo not drawn)	-4%	3%	4%	155%	-4%	-13%
CC1=NN(c2ccc(C)cc2C)C(=O)C1C(c1cccc(O)c1)C1C(=O)N(c2ccc(C)cc2C)N=C1C (stereo not drawn)	-18%	-5%	36%	1.3µM*	-21%	-4%
Fc1ccc(-c2nnc(CSc3nnc(-c4cccs4)o3)o2)cc1	-19%	nt	-14%	1%	?	-6%
Cn1c(NC(=O)c2ccc(F)cc2)nc2ccccc21	-1%[11.6 µM]	3%	5%	89µM*	-17%	-14%
CC(C)c1ccc(NC(=O)C[n+]2ccn(C3=C([O-])c4ccccc4C3=O)c2)cc1	-28%	?	?	?	79µM*	-44%
CN(C)c1ccc(-c2nc(NC3CCNCC3)c3ccccc3n2)cc1	nt	nt	nt	nt	nt	32µM*
Cc1nc2c(C(=O)NCc3ccccc3Cl)c[nH]n2c(=O)c1Cc1cccc(Cl)c1	nt	nt	56µM*	56µM*	?	-42%
COc1ccc(-n2c(C)cc(C(=O)CSc3nn4c(=O)c(C(C)(C)C)nnc4s3)c2C)cc1	5%	-3%	-2%	10%	-5%	-4%
CCOc1ccc(NC(=O)CSc2nc(NS(=O)(=O)c3ccc(C)cc3)cc(=O)[nH]2)cc1	1%[11.6 µM]	nt	3%	22µM*	-18%	40µM*
COC(=O)CNC(=O)c1cn(-c2ccc(C)c(C)c2)c(=O)c2ccccc12	5%	nt	1%	8%	?	-4%
COc1cc2c(cc1OC)CN(C(=O)Cn1ccccc1=O)CC2	-4%	?	79µM*	?	35µM*	-30%
Cn1c(NCc2ccccc2)nc2cc(-c3ccccc3)sc2c1=O	0%	nt	nt	nt	nt	nt
CCC(CC)c1nnc(NC(=O)COc2ccc3c(C)cc(=O)oc3c2)s1	-5%	11%	5%	-4%	-8%	-3%
COc1ccc(-c2cc(=O)c3cc(C)ccc3[nH]2)cc1	-6%	7%	4%	79µM*	9%	-11%
O=C(CSc1ncnc2sc3c(c12)CCCCC3)NCc1ccco1	-21%	nt	?	?	4%	-28%
O=C1c2ccccc2C(=O)c2c(NCCCN(CCO)CCO)cccc21	25µM*	?	45µM*	?	?	-18%
SMILES	WRN helicase inh	L3MBTL1 block	Pol beta inh	POLI inh	Pol eta inh	Pol kappa inh
O=S(=O)(c1cnc2ccccc2c1)N1CCN(c2nc(-c3cccs3)nc3ccccc23)CC1	nt	nt	nt	12%	nt	-7%
COc1ccc(N(CCN2C(=O)c3ccccc3C2=O)C(=O)c2cccc([N+](=O)[O-])c2)cc1	0%	-23%	0.16µM*	-15%	?	3%[60.1 µM]
CN(CC(=O)NCCC1=CCCCC1)S(=O)(=O)c1ccc2c(c1)c(=O)n(C)c(=O)n2C	-9%	nt	5%	79µM*	-5%	-19%
CCOC(=O)c1ccc(S(=O)(=O)NNS(=O)(=O)c2ccc(C)cc2)cc1	10%	nt	5%	12%	-3%	-6%[60.1 µM]
COc1ccccc1C(OC(=O)c1ccco1)C(=O)NCc1ccc(F)cc1 (stereo not drawn)	-4%	nt	-8%	107%	-6%	-6%
COc1ccccc1-n1c(O)c(C=NCc2ccccn2)c2ccccc2c1=O	-2%	1%	40%	11%	-1%	-10%
CC[C@H](C)NC(=O)c1ccc(Cn2c(=S)[nH]c3c([nH]c4ccc(OC)cc43)c2=O)cc1	-2%[11.6 µM]	?	?	?	18µM*	1%
O=C(Nc1ccc2oc(-c3ccccc3F)nc2c1)c1ccc([N+](=O)[O-])o1	4%	nt	11µM*	?	4%	-6%[60.1 µM]
N=C1/C(=C/c2coc3ccccc3c2=O)C(=O)N=C2SC(c3ccco3)=NN12	40µM*	?	-112%	?	3.2µM*	?
O=C(Nc1ccc(Cl)cn1)c1cccc2ccccc12	4%	-2%[2.29 µM]	48%	13%	-10%	-3%
CCCCCn1c(=O)[nH]c2cc(C(=O)Nc3ccc(OC)cc3)ccc2c1=O	0%	nt	7%	34%	-9%	-16%
COc1ccc(Nc2nc3[nH]c(=O)cc(O)c3s2)cc1	-5%	8%	45µM*	84%	-19%	6%
COc1ccccc1NS(=O)(=O)c1cccc(C(=O)N/N=C/c2ccc(NC(C)=O)cc2)c1	-10%	10%	?	50µM*	-15%	-26%
O=C(CSc1nc2c([nH]c3ccccc32)c(=O)n1-c1ccccc1)N1CCCC1	nt	nt	20µM*	-5%	-10%	-3%[60.1 µM]
CC(=O)NCc1cc(Cl)c2cccnc2c1O	nt	22µM*	nt	nt	nt	nt
COC(=O)c1ccccc1-c1ccc(C(c2c(C)[nH][nH]c2=O)c2c(C)[nH][nH]c2=O)o1	-17%	4%	9%	7.9µM*	?	-7%
CCc1ccc(-n2c(SCC(=O)N3Cc4ccccc4CC3C(=O)O)nnc2-c2ccncc2)cc1 (stereo not drawn)	-7%[11.6 µM]	3%	3%	33%	22µM*	-8%
O=S1(=O)NC(c2ccccc2)CC(CC2CCCCC2)O1 (stereo not drawn)	-2%	17%	-1%	-5%	-13%	-3%
COc1ccccc1CNC(=O)C(=O)NCC(c1ccco1)S(=O)(=O)c1cccs1 (stereo not drawn)	nt	nt	1%	23%	-21%	-8%[60.1 µM]
O=C(C=Cc1ccccc1Cl)c1ccccc1	-15%	nt	nt	?	?	-17%
CCN(CC(=O)Nc1cccc(OC)c1)C(=O)c1ccc(C)s1	2%	nt	1%	13%	-6%	3%
O=c1c2ccccc2n(CC(O)CN2CCOCC2)c2ccccc12 (stereo not drawn)	11%	nt	4%	119%	7%	-2%
O=C(CSc1ncn(-c2ccccc2)n1)Nc1ccc2c(c1)OCO2	-4%	0%	18%	-15%	-2%	-13%
